Assay outcomes deposited in PubChem by Broad Institute.
Shown is part of a subset that was picked to be rich in hits.
Tg IFNy HTS: T. gondii growth inhibition with IFN-gamma, primary screen, cell-based | 3.8% of 69,000 active | Toxoplasma gondii growth in IFN-gamma-treated host cells; active compounds read low | AID 1259416, 2018 | activity change, negative = inhibition, % (test concentration not listed); in the data active = activity change below about -70%, passing the limit was not always enough;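 also: host cells are HeLa cells infected with Toxoplasma gondii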
Numbers without * were called inactive; ! = a repeat was not active.

O=S(=O)(Nc1ccc(F)c(Cl)c1)c1ccccc1Oc1ccc(Cl)cc1Cl was read as Tg IFNy HTS 51.
`Cc1cc(-c2c(-c3ccccc3)ncn2CCN2CCCOC2=O)n[nH]1` gave Tg IFNy HTS -49.
Screening CNC(=O)C(C)(C)N(C)C(=O)c1ccccc1N1CCOCC1 returned Tg IFNy HTS 73.
`Cc1ccc2[nH]c(C(=O)O)c(CN3CCc4c(nc(-c5ccccn5)[nH]c4=O)C3)c2c1` gave Tg IFNy HTS -5.
O=C(Cc1ccccc1)Nc1ccc(Cl)cc1 was read as Tg IFNy HTS -60.
Cc1ccc(C2(O)CCN(C(=O)Cc3noc4ccccc34)CC2)nc1 was read as Tg IFNy HTS 12.
Screening O=C(NCCc1csc(-c2ccccc2)n1)C1CCN(S(=O)(=O)c2ccc(F)cc2)CC1 returned Tg IFNy HTS 1.
Screening Clc1ccc2nc(-c3cccs3)c(NC3CCCCC3)n2c1 returned Tg IFNy HTS 15.
COCCN1C(=O)CCC12CCN(C(=O)COC)CC2 was read as Tg IFNy HTS 0.
For CCNc1ccnc(N2CCN(Cc3ccc4c(c3)OCO4)CC2)n1 the results were Tg IFNy HTS -13.
CCN(CC)c1ncnc2c1cnn2-c1ccccc1 was read as Tg IFNy HTS inactive.
Screening Cc1cccc(C(=O)NCCc2csc(-c3ccc(Cl)cc3)n2)c1 returned Tg IFNy HTS -46.
`CC(=O)Nc1ccc(C(=O)N2CCCCC2CCc2ccc(O)cc2)cc1` (stereo not drawn) gave Tg IFNy HTS 6.
`COc1ccc(-c2nc(C)c(CCNC(=O)C(=O)Nc3ccccc3C)s2)cc1OC` gave Tg IFNy HTS -76*.
For COc1ccc(-n2nnc3c(N4CCN(C(=O)C(=O)c5c[nH]c6ccccc56)CC4)ncnc32)cc1 the results were Tg IFNy HTS 5.
For Cc1ccccc1-n1nc(C)c2c1NC(=O)CC2c1cc(C(C)C)no1 (stereo not drawn) the results were Tg IFNy HTS 6.
For Cc1cccc(-c2[nH]c(C(C)(C)C)nc2-c2ccc3c(c2)OCO3)n1 the results were Tg IFNy HTS -83*.
`CS(=O)(=O)c1ccc(C(O)[C@H](CF)NC(=O)C(Cl)Cl)cc1` (stereo partly drawn) gave Tg IFNy HTS -78*!.
For Cc1cccc2c(=O)c(NC(=O)NCC3CCCO3)c[nH]c12 (stereo not drawn) the results were Tg IFNy HTS -4.
Screening CCOC(=O)c1ccc(NC(=O)NCC(c2cccnc2)c2cn(CC)c3ccccc23)cc1 (stereo not drawn) returned Tg IFNy HTS -102*.
Screening O=C1OCC2(CCN(Cc3cc4n(n3)CCCNC4)CC2)O1 returned Tg IFNy HTS 7.
`COCC1CN(c2cc(OC)ncn2)Cc2cncn2C1` (stereo not drawn) gave Tg IFNy HTS 4.
For Cc1cnc(Nc2cccc(C3CCCN3C(=O)CCOc3ccccc3C)n2)s1 (stereo not drawn) the results were Tg IFNy HTS -52.
For COc1ccc(-c2cc3c(=O)n(Cc4nc(-c5ccccc5)oc4C)ccn3n2)cc1 the results were Tg IFNy HTS 46.
Screening CN(Cc1cnc2c(-c3ccccc3)cnn2c1)Cc1cccc2ncccc12 returned Tg IFNy HTS -48.
Cc1noc(C)c1C1CCCN1C(=O)Cn1nc(C(F)(F)F)cc1C (stereo not drawn) was read as Tg IFNy HTS 5.
`C=CCSC1=NC2(CC(c3ccc(OC)cc3)c3ccc(O)c(C)c3O2)CC(C)(C)N1` (stereo not drawn) gave Tg IFNy HTS -51.
CC(C)(C)CC(=O)NCCc1csc(-c2cccc(F)c2)n1 was read as Tg IFNy HTS 13.
CCn1c(CN2CCCC(n3c(=O)oc4ccc(Cl)cc43)C2)nc2ccccc21 (stereo not drawn) was read as Tg IFNy HTS -87*.
CC(C)CN1C(=O)N(C)C(=O)C12CCN(Cc1cn(-c3ccccc3)nc1-c1ccccc1)CC2 was read as Tg IFNy HTS -27.
For Cc1ccc2[nH]c(CNC(=O)c3ccc(C#CC(C)(C)O)o3)nc2c1C the results were Tg IFNy HTS 8.
Screening COc1ccc2c(c1)NC1(CCN(S(=O)(=O)c3ccccc3C)CC1)c1cccn1-2 returned Tg IFNy HTS -4.
For Cc1cccc(C(C(=O)N2CCN(C)C3(CCN(C)CC3)C2)N(C)C)c1 (stereo not drawn) the results were Tg IFNy HTS -6.
Screening Cn1cc(-c2ccc(C(=O)N3CCCCC3CCn3cccn3)cn2)cn1 (stereo not drawn) returned Tg IFNy HTS -5.
For Cc1cccc(NC(=O)Cn2c(=O)cc(C(=O)N3CCCC3)c3ccccc32)c1C the results were Tg IFNy HTS 4.
S=C(NCCCn1ccnc1)Nc1cc(Cl)ccc1Cl was read as Tg IFNy HTS 30.
O=C(Cn1ncc2c(N3CCCCCC3)ncnc21)NCc1ccc(F)cc1F was read as Tg IFNy HTS -93*.
`CC(C)CC(NC(=O)c1cccc(Cl)c1)C(=O)O` (stereo not drawn) gave Tg IFNy HTS -35.
`C#C[C@]1(O)CCC2C3CCC4=CC(=O)CC[C@@H]4C3CC[C@@]21CC` (stereo partly drawn) gave Tg IFNy HTS -36.
`Cc1noc2ncnc(SCC(=O)c3ccc(Cl)cc3)c12` gave Tg IFNy HTS 24.
COc1ncccc1-c1ncccc1NC(=O)C(C)C was read as Tg IFNy HTS 6.
`C=CCOCC12CCCOC1CCN(CC1CC1)C2` (stereo not drawn) gave Tg IFNy HTS 36.
For Cn1cc(C2COC3(CCN(C(=O)c4cccnc4)CC3)C2)cn1 (stereo not drawn) the results were Tg IFNy HTS 4.
For COc1cc(C(=O)N2CCC3(CC2)Nc2ccccc2-n2cccc23)cc(OC)c1OC the results were Tg IFNy HTS 17.
O=C(CCc1nc2ccccc2[nH]1)NCCc1ccc(C(F)(F)F)cc1 was read as Tg IFNy HTS -5.
Cc1cc(CNC(=O)c2cc3ccccc3s2)c2ccccc2n1 was read as Tg IFNy HTS 12.
`O=C(Nc1ccncc1)Nc1ccc(-c2nc(N3CCOCC3)nc(N3C4CCC3COC4)n2)cc1` gave Tg IFNy HTS -74*.
For O=C(O)c1cccnc1Nc1cccc(C(F)(F)F)c1 the results were Tg IFNy HTS -4.
`Cc1cnccc1-c1cn(C)nc1-c1cccc(CNC(=O)Cc2cccnc2)c1` gave Tg IFNy HTS -19.
`N#Cc1nc(-c2ccc(C(F)(F)F)cc2)oc1N` gave Tg IFNy HTS -96*.
Screening COc1ccc(-c2cc(=O)c3c(O)c(OC)c(O)cc3o2)cc1OC returned Tg IFNy HTS 74.
CCO[C@@H]1CC[C@@H]2[C@@H]1OCCN2C(=O)c1cn2cc(Cl)ccc2n1 was read as Tg IFNy HTS 2.
Screening COC(=O)c1cccc(NC(=O)N2CCC3(CC2)Nc2ccccc2-n2cccc23)c1 returned Tg IFNy HTS 183.
`COc1ccc2c(O[C@H]3CC4C(=O)N(C)CCCC/C=C\[C@@H]5C[C@@]5(C(=O)NS(=O)(=O)C5CC5)NC(=O)[C@@H]4C3)cc(-c3nc(C(C)C)cs3)nc2c1C` (stereo partly drawn) gave Tg IFNy HTS -74*.
For CCn1c(=O)c(C(=O)Nc2cccc(C)c2)c(O)c2ccccc21 the results were Tg IFNy HTS 31.
CC(=O)O[C@H]1C(=O)[C@@]2(C)[C@H]([C@H](OC(=O)c3ccccc3)[C@]3(O)C[C@H](OC(=O)[C@H](O)C(NC(=O)c4ccccc4)c4ccccc4)C(C)=C1C3(C)C)[C@]1(OC(C)=O)CO[C@@H]1C[C@@H]2O (stereo partly drawn) was read as Tg IFNy HTS -96*.
